Results reported in PubChem BioAssay (Tox21).
Values joined by “and” are separate entries in the source; they are usually repeats but may differ in a detail not shown here. Equal entries are not always repeated. Records with an inconclusive call do not appear. Entries that show only a call come without a potency. Some compounds were tested as several samples or in several runs, with calls that do not always agree. Active and inactive are the calls of the source. Unless noted, the call rests on the fitted dose curve.

Experiments:
[1] = qHTS assay to identify small molecule antagonists of the sonic hedgehog signaling (Shh) pathway (AID 1259369); further: nearly all actives have a fitted effect of over 45% in size; further: potency means the concentration at half of the fitted maximal effect
Outline: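 NIH/3T3 stable Gli1-Luc clone, 2,000 cells/well, 4hr settle; cpd + conditioned medium 24hr; Luc reagent 30min RT; luminescence.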

[2] = target: Estrogen receptor beta (Homo sapiens) (UniProt Q92731); assay: qHTS assay to identify small molecule antagonists of the estrogen receptor beta (ER-beta) signaling pathway (AID 1259378; active means well fitted inhibition curve with a large enough effect in the signal ratio in the repeat runs, not every such curve was filed as active; the % refers to the signal ratio; further: potency means the concentration at half of the fitted maximal effect)
Estrogen receptor beta (Homo sapiens), sequence (Q92731 whole entry, looked up): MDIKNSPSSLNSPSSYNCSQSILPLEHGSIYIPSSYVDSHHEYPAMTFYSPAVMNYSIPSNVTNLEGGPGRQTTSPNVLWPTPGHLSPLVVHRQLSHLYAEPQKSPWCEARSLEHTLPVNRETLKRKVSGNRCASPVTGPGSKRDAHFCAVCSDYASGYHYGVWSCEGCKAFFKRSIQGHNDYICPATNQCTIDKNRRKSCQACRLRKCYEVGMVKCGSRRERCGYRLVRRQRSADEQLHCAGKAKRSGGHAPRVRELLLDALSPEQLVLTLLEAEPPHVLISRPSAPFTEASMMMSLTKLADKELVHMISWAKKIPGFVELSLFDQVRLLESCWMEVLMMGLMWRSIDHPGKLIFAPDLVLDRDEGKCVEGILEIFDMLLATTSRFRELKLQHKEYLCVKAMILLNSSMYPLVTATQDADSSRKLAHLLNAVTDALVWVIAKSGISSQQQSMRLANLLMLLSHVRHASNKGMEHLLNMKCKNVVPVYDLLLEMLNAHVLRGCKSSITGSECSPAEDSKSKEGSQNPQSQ
Outline: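 ER-beta-UAS-bla HEK293T cells in 2% charcoal-stripped FBS medium treated with compound plus 1nM final 17-beta-estradiol for 16 hr at 37C. Beta-lactamase reporter read by FRET substrate fluorescence after 2 hours at room temperature.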

[3] = qHTS assay to identify small molecule agonists of the androgen receptor (AR) signaling pathway in the presence of an antagonist - cell viability counter screen (AID 1259379; active means well fitted curve in the direction sought with a large enough effect in the repeat runs; an effect the other way counts as inactive or inconclusive; further: nearly all actives have a fitted effect of over 25% in size; further: potency means the concentration at half of the fitted maximal effect)
Outline: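 MDA-kb2 viability measured by CellTiter-Fluor fluorescence in the same wells as the luciferase signal; nilutamide 3.0uM final; 15-point compound titration; 16 hr at 37C.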

[4] = qHTS assay to identify small molecule agonists of the estrogen receptor beta (ER-beta) signaling pathway - cell viability counter screen (AID 1259380; active means well fitted curve in the direction sought with a large enough effect in the repeat runs; an effect the other way counts as inactive or inconclusive; further: nearly all actives have a fitted effect of over 30% in size; further: potency means the concentration at half of the fitted maximal effect)
Outline: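 Measured: luminescence from CellTiter-Glo after 30 min at room temperature, added to wells already read for the LiveBLAzer FRET reporter (2 hr substrate); ER-beta-UAS-bla HEK293T cells had 16 hr compound treatment at 37C, 5% CO2.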

[5] = target: Estrogen receptor (Homo sapiens) (UniProt P03372); assay: qHTS assay to identify small molecule agonists of the estrogen receptor alpha (ER-alpha) signaling pathway in the presence of an antagonist (AID 1259383); further: top concentration of the series differs between compounds; nearly all actives have a fitted effect of over 15% in size
Estrogen receptor (Homo sapiens), sequence (P03372 whole entry, looked up): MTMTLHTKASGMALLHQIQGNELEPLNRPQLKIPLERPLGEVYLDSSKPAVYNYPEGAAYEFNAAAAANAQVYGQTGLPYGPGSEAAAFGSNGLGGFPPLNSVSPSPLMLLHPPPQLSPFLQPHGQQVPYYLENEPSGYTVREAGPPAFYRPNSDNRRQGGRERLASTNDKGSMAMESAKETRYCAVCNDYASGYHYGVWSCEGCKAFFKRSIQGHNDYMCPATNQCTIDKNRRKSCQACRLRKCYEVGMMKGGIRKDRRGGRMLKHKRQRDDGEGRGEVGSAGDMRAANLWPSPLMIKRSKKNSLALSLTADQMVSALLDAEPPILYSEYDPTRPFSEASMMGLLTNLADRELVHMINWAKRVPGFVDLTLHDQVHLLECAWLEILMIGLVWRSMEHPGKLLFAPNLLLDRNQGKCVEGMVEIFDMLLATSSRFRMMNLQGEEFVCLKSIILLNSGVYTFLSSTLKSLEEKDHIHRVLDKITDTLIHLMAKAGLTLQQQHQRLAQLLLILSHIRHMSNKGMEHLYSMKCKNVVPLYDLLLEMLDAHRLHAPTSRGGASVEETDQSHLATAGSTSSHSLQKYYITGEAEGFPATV
Outline: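 Quantitative HTS confirmation: compounds titrated at 15 concentrations onto estrogen-deprived VM7Luc4E2 cells carrying a four-ERE luciferase construct, with ICI-182,780 present at 10.0nM final. Signal is luminescence after 22hr exposure.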

[6] = qHTS assay to identify small molecule agonists or antagonists of the thyroid stimulating hormone receptor (TSHR) signaling pathway - wild type cell line counter screen (AID 1259384)
Outline: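 Wild-type Hek293 cells, 800/well, 18 h at 37C, then compound with Ro20-1724 for 30 min RT. cAMP by HTRF (cAMP-d2/anti-cAMP cryptate), 1 h RT, fluorescence read. 15 concentrations, triplicates.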

[7] = target: Thyrotropin receptor (Homo sapiens) (UniProt P16473); assay: qHTS assay to identify small molecule antagonists of the thyroid stimulating hormone receptor (TSHR) signaling pathway (AID 1259385); further: nearly all actives have a fitted effect of over 20% in size; further: potency means the concentration at half of the fitted maximal effect
Thyrotropin receptor (Homo sapiens), sequence (P16473 whole entry, looked up): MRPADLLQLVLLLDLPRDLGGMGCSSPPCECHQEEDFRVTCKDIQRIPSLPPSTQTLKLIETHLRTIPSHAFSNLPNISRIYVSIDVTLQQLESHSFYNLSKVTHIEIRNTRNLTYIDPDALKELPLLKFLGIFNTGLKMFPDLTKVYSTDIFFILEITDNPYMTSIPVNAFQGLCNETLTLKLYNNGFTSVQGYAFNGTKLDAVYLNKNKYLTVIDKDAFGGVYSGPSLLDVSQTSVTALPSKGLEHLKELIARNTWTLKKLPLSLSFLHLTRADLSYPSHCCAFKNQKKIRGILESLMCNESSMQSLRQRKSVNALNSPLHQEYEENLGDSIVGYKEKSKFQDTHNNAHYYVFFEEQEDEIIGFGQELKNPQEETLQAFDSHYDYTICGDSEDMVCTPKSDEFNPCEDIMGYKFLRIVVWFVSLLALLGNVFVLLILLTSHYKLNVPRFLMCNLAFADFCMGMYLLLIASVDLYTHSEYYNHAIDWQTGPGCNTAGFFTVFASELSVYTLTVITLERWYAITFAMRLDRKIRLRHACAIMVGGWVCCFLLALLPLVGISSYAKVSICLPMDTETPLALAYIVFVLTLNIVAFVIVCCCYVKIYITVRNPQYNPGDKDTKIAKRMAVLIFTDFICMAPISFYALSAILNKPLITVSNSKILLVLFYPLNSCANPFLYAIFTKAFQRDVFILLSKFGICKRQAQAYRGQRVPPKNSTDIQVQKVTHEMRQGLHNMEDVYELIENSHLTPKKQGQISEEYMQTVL
Outline: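 TSHR-HEK293 cells (800/well) plated 18 h, then compounds with Ro20-1724 and TSH at 1.5 ng/mL final, 30 min at room temperature. cAMP quantified by HTRF (cAMP-d2/anti-cAMP-cryptate, 1 h); 15 concentrations in triplicate.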

[8] = qHTS assay to identify small molecule antagonists of the estrogen receptor beta (ER-beta) signaling pathway - cell viability counter screen (AID 1259382; active means well fitted curve in the direction sought with a large enough effect in the repeat runs; an effect the other way counts as inactive or inconclusive; further: nearly all actives have a fitted effect of over 55% in size; further: potency means the concentration at half of the fitted maximal effect)
Outline: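 Readout: luminescence, CellTiter-Glo, same wells as bla assay. System: ER-beta-UAS-bla GripTite HEK293T, 2% charcoal-stripped FBS. Exposure: compounds plus 1nM 17-beta-estradiol, 16 hr, 37C.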

[9] = target: Androgen receptor (Homo sapiens) (UniProt P10275); assay: qHTS assay to identify small molecule agonists of the androgen receptor (AR) signaling pathway in the presence of an antagonist (AID 1259381); further: nearly all actives have a fitted effect of over 15% in size
Androgen receptor (Homo sapiens), sequence (P10275 whole entry, looked up): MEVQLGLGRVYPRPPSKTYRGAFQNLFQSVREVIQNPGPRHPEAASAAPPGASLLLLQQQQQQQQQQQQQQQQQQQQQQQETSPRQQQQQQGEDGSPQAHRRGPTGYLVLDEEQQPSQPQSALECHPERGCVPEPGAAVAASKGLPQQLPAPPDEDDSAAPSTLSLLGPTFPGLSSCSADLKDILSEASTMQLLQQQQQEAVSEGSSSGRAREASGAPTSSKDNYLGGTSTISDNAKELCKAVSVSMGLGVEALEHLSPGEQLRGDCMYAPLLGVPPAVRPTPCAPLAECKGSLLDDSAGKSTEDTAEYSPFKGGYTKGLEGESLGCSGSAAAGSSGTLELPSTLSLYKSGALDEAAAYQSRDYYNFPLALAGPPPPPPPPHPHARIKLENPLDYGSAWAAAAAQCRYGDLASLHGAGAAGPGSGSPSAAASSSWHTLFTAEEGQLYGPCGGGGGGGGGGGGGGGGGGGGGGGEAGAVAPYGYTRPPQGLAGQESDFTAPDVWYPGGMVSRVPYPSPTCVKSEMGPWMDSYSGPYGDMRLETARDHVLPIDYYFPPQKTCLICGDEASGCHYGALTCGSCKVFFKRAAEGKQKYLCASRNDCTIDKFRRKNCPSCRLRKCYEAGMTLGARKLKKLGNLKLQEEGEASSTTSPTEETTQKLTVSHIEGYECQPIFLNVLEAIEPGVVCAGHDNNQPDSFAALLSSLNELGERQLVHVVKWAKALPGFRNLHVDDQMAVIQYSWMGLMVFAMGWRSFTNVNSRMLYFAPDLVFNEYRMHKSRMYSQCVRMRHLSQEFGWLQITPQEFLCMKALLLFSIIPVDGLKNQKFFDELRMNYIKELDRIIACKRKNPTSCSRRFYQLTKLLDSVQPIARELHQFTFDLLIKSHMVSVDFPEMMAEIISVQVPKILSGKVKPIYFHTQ
Outline: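 Luminescent ONE-Glo read, 30min at room temperature, follows 16hr compound exposure (15 concentrations) of MDA-kb2 cells at 37C, 0% CO2, with nilutamide added at 3.0uM final.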

[10] = target: Estrogen receptor beta (Homo sapiens) (UniProt Q92731); assay: qHTS assay to identify small molecule agonists of the estrogen receptor beta (ER-beta) signaling pathway (AID 1259377; active means well fitted activation curve with a large enough effect in the signal ratio in the repeat runs, not every such curve was filed as active; the % refers to the signal ratio)
Outline: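 Beta-lactamase reporter readout: fluorescence of LiveBLAzer B/G FRET substrate after 2 h at room temperature, following 16 h compound treatment of ER-beta-UAS-bla HEK293T cells at 37C in 2% charcoal-stripped FBS medium.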

| Structure (SMILES) | Potency [1] | Potency [2] | Potency [3] | Potency [4] | Potency [5] | outcome [6] | Potency [7] | Potency [8] | Potency [9] | Potency [10] |
| --- | --- | --- | --- | --- | --- | --- | --- | --- | --- | --- |
| CCC(C)(NC(=O)c1cc(Cl)c(C)c(Cl)c1)C(=O)CCl (stereo not given) | inactive | 19.4 µM (active) | 61.5 µM (active) | 61.5 µM (active) | inactive | – | – | – | – | – |
| CCCCNP(N)(N)=S | inactive | inactive | inactive | inactive | inactive | inactive | inactive | – | – | – |
| CCOP(=O)(OCC)SCCSCC | inactive | inactive | inactive | inactive | inactive | inactive | inactive | inactive | – | – |
| COc1c(C(C)(C)C)cc([N+](=O)[O-])c(C)c1[N+](=O)[O-] | inactive | inactive | inactive | inactive | inactive | – | – | inactive | – | – |
| O=NN1CCNCC1 | inactive | – | inactive | inactive | inactive | – | – | inactive | – | – |
| O=S1(=O)OC(c2cc(Br)c(O)c(Br)c2)(c2cc(Br)c(O)c(Br)c2)c2ccccc21 | 7.05 µM (active) | – | 25 µM (active) | 31.5 µM (active) | inactive | – | – | – | inactive | – |
| IC(I)=C(I)I | 2.73 µM (active) | – | 27.3 µM (active) | 21.7 µM (active) | inactive | – | inactive | 21.7 µM (active) | inactive | – |
| CCCCN(N=O)C(=N)N[N+](=O)[O-] | 27.9 µM (active) | – | inactive | inactive | – | inactive | – | inactive | inactive | – |
| C=CC(C)=O | inactive | – | inactive | inactive | inactive | inactive | inactive | inactive | – | – |
| [CH3][Sn]([CH3])([Cl])[Cl] | 2.43 µM (active) | – | inactive | inactive | – | – | – | inactive | – | – |
| O=C(NC(=O)c1c(F)cccc1F)Nc1ccc(OC(F)(F)C(F)OC(F)(F)F)c(Cl)c1 (stereo not given) | inactive | inactive | inactive | inactive | inactive | inactive | inactive | inactive | – | – |
| C=CCCl | inactive | – | inactive | inactive | inactive | inactive | inactive | inactive | – | – |
| CCOc1nc(F)cc2nc(S(=O)(=O)Nc3c(Cl)cccc3Cl)nn12 | inactive | inactive | inactive | – | inactive | – | – | – | – | – |
| N#CCC#N | inactive | inactive | inactive | – | inactive | inactive | – | – | inactive | – |
| CCOC(=O)C(Cl)C(C)=O (stereo not given) | inactive | – | inactive | inactive | inactive | inactive | inactive | inactive | – | – |
| CCOC(=O)COc1cc(-c2nn(C)c(OC(F)F)c2Cl)c(F)cc1Cl | inactive | – | inactive | inactive | – | inactive | – | inactive | inactive | – |
| CCn1cc[n+](C)c1 | inactive and 19.3 µM (active) and 38.8 µM (active) | – | inactive and 27.6 µM (active) | inactive | – | – | – | inactive | – | – |
| C=COC(C)=O | inactive | – | inactive | inactive | – | inactive | inactive | inactive | – | – |
| ClC=C(Cl)Cl | inactive | – | inactive | inactive | inactive | inactive | inactive | – | – | – |
| O=Cc1ccc(Cl)cc1Cl | inactive | inactive | inactive | inactive | – | – | – | – | – | – |
| NNC(=O)c1cccnc1 | inactive | – | inactive | inactive | inactive | inactive | inactive | inactive | – | – |

| Structure (SMILES) | Potency [1] | Potency [2] | Potency [3] | Potency [4] | Potency [5] | outcome [6] | Potency [7] | Potency [8] | Potency [9] | Potency [10] |
| --- | --- | --- | --- | --- | --- | --- | --- | --- | --- | --- |
| COC(=O)c1cncn1C(C)c1ccccc1 (stereo not given) | inactive | – | inactive | – | inactive | inactive | inactive | inactive | – | – |
| ClP(Cl)(Cl)(Cl)Cl | inactive | – | inactive | – | inactive | inactive | – | inactive | – | – |
| CO/N=C(/C(=O)OC)c1ccccc1COc1ccccc1C | 4.33 µM (active) | – | 54.5 µM (active) | – | inactive | – | inactive | inactive | inactive | – |
| CC(C)O.CC(C)O.OCCN(CCO)CCO.OCCN(CCO)CCO.[Ti] | inactive | – | inactive | inactive | – | inactive | inactive | – | – | – |
| COP(=S)(Oc1cc(Cl)c(Br)cc1Cl)c1ccccc1 (stereo not given) | inactive | – | inactive | – | inactive | – | inactive | – | inactive | – |
| CN1[C@@H]2CC[C@H]1CC(OC(=O)c1cc(Cl)cc(Cl)c1)C2 (stereo not given in full) | – | inactive | inactive | 26.6 µM (active) | inactive | inactive | 26.6 µM (active) | inactive | – | inactive |
| CCN(C)N=O | inactive | – | inactive | – | inactive | inactive | inactive | inactive | – | – |
| NCCCNCCCN | – | inactive | inactive | – | – | inactive | inactive | – | inactive | inactive |
| O=C(OC1CCCCC1)c1ccccc1C(=O)OC1CCCCC1 | 51.2 µM (active) | – | inactive | – | inactive | inactive | inactive | – | – | – |
| CC(C)=CCOc1c2occc2cc2ccc(=O)oc12 | – | inactive | inactive | inactive | inactive | inactive | – | inactive | inactive | inactive |
| CC(Cl)Cl | – | inactive | inactive | inactive | inactive | inactive | – | inactive | – | inactive |
| BrCCCCBr | inactive | – | inactive | – | inactive | inactive | – | inactive | – | – |
| CC1(C)CCC(Cc2ccc(Cl)cc2)C1(O)Cn1cncn1 (stereo not given) | 27.3 µM (active) | – | – | – | inactive | inactive | – | – | – | – |
| N#Cc1cc(I)c(O)c(I)c1 | 24.3 µM (active) | – | – | – | – | inactive | – | – | inactive | – |
| O=C1C(Cl)C(CCl)CN1c1cccc(C(F)(F)F)c1 (stereo not given) | – | inactive | inactive | – | – | inactive | inactive | inactive | inactive | inactive |
| C/C=C/C=O | inactive | – | inactive | – | – | – | – | inactive | – | – |
| CC(Cl)C(C)Cl (stereo not given) | – | inactive | inactive | inactive | inactive | – | – | – | – | inactive |
| Clc1cc(Cl)c(Cl)c(Cl)c1 | inactive | – | inactive | – | inactive | inactive | inactive | inactive | – | – |
| COP(=O)(OC)O/C(=C/Cl)c1cc(Cl)c(Cl)cc1Cl | 57.5 µM (active) | – | – | – | inactive | inactive | – | inactive | inactive | – |
| CCCCCCCCCCOC(=O)c1ccccc1C(=O)OCCCCCCCCCC | inactive | – | inactive | – | inactive | – | inactive | inactive | inactive | – |
